# Test results: article PMC4552634, “A New Set of Chemical Starting Points with Plasmodium falciparum Transmission-Blocking Potential for Antimalarial Drug Discovery” (PLoS ONE, 2015)
# Read-outs that look alike come from different tables or passages of the source. The whole screen tested about 13,000 compounds, of which about 3,200 (25%) showed an effect of 50% or more. The list shows a part of the results.
# System: P. falciparum stage V gametocytes
# Design: BacTiter-Glo ATP luminescence viability of purified stage V gametocytes in 384-well plates, per cent inhibition versus DMSO
# Details: 48 h, 5 µM, inhibitor
SMILES,% Inhibition,% Inhibition (% Inhibition)
Cn1cnc(CCNC(=O)c2cccc(-c3ccc(-c4nc5cc(F)ccc5[nH]4)cc3)c2)c1 [TCMDC-132492],7.487%,
O=C(CCc1nc2c(cnn2-c2ccccc2)c(=O)[nH]1)NC1CCSc2ccccc21 (stereo not drawn) [TCMDC-124875],-14.45%,
COc1ccc(OCc2ccccn2)c(C2CCN(CCCCNC(=O)c3ccc(NC(=O)c4ccc(Cl)cc4)cc3)CC2)c1 [TCMDC-138311],-15.54%,
Cc1ccc(CN2CCC(C(=O)Nc3ccc(-c4cc5ccccc5[nH]4)cc3)CC2)o1 [TCMDC-124634],-0.9664%,
CC(C)c1ccc(CN2CCC(NC(=O)c3ccc(-c4cccc(Cl)c4)s3)CC2)cc1 [TCMDC-134347],-17.88%,
Cc1cccn2c(=O)c3cc(C(=O)NCc4cccnc4)c(=N)n(CCc4ccccc4)c3nc12 [TCMDC-125663],86.68%,
Cc1ccc(NC(=O)Nc2ccc(Cl)cc2)cc1-c1cccc(C(=O)Nc2ccc(F)cc2)c1 [TCMDC-133591],-12.79%,
CN(C)C(=O)c1ccc(CN(Cc2ccc(OC(C)(C)C)cc2)Cc2ccc3c(c2)OCCO3)cc1 [TCMDC-136615],62.57%,
O=C(c1ccc(-c2cccc(-c3nc4cc(C(F)(F)F)ccc4[nH]3)c2)cc1)N1CCCCC1CN1CCC(O)C1 (stereo not drawn) [TCMDC-132348],-20.7%,
Cc1nc(C(=O)N2CCCC[C@H]2CNC(=O)c2ccc(-c3ccc(N4CCCC4=O)cc3C)cc2)c(-c2ccc(F)cc2)s1 [TCMDC-141437],4.719%,
Oc1cc(Nc2ccnc3ccc(I)cc23)c(F)cc1Cl [TCMDC-138500],-12.42%,
CC[C@H](C)CNC(=O)c1cncc(-c2cccc(CN3CCC(N4CCCC4)CC3)c2)c1 [TCMDC-134226],16.8%,
CN1CC=C(c2csc3ccc(NC(=O)Nc4ccc(-c5ccncc5)c5ccccc45)cc23)CC1 [TCMDC-139225],89.24%,
O=C(Nc1ccccc1-c1ccccc1)C1CCCN1C(=O)Nc1ccc(Cl)cc1 (stereo not shown) [TCMDC-123648],32.25%,
Cc1cccc2[nH]c(-c3cccc(-c4cccc(CN5CCN(c6ccncc6)CC5)c4)c3)nc12 [TCMDC-132910],41.94%,
CN(C)CCNC(=O)[C@H](CC1CCCCC1)NC(=O)c1ccc(O)c(-c2ccc(Cl)c(Cl)c2)c1 [TCMDC-140865],44.5%,
Cc1cnc(C(=O)Nc2cccc(-c3ccc(-c4nc5cc(C(F)(F)F)ccc5[nH]4)s3)c2)cn1 [TCMDC-137028],12.51%,
O=C(/C=C/c1ccc(Cl)c(Cl)c1)NC1CCC(CN2CCC(c3c[nH]c4ccccc34)CC2)CC1 (stereo not shown) [TCMDC-139447],56.58%,
O=C(NCCCN1CCCCC1)c1cccc(Nc2nccc(Nc3ccc(Oc4ccccc4)cc3)n2)c1 [TCMDC-138605],-29.44%,
COc1cc2c(C3CCN(CC4CCC(NC(=O)/C=C/c5ccc(Cl)c(Cl)c5)CC4)CC3)c[nH]c2cn1 (stereo not drawn) [TCMDC-140245],13.08%,
CNCc1cccc2[nH]c(-c3ccc(Cc4cc(Cl)ccc4OCC(C)C)o3)nc12 [TCMDC-137044],60.59%,
CN1CCCN(Cc2cccc(-c3ccc(NC(=O)c4ccc(Cl)cc4)cc3)c2)CC1 [TCMDC-132667],81.69%,

SMILES,% Inhibition,% Inhibition (% Inhibition)
CC(C)(C)c1ccc(CN2CCCCC(NC(=O)c3cc(-c4cccc(Cl)c4)cs3)C2)cc1 (stereo not shown) [TCMDC-134468],-11.91%,
COc1ccc(CC(=O)NC(CCCN2CCC3(CC2)OCc2ccccc23)c2ccc(Cl)c(Cl)c2)cc1 (stereo not shown) [TCMDC-141898],-52.62%,
O=C(COC(=O)c1cccc(S(=O)(=O)N2CCc3ccccc32)c1)NNC(=O)c1cccs1 [TCMDC-124334],26.4%,
COc1ccc(Nc2nc(C)cc(NC3CCCC3)n2)cc1 [TCMDC-133465],24.25%,
CCC1CN2CCc3c([nH]c4ccccc34)[C@@H]2C[C@@H]1CC1NCCc2cc(OC)c(OC)cc21 (stereo partly shown) [TCMDC-142009],,-17.31%
Cc1[nH]c(C)c(-c2ccc(CCc3ccc(F)cc3F)cc2)c(=O)c1Cl [TCMDC-135462],72.17%,
O=C(Nc1ccc(C(=O)N2CCN(CCN3CCN(c4cccc(C(F)(F)F)c4)CC3)CC2)cc1)c1ccc(C(F)(F)F)cc1 [TCMDC-138148],-21.85%,
O=C(/C=C/C=C/c1ccc(Cl)c(Cl)c1)NCCCCCN1CCCC2CCCCC21 (stereo not drawn) [TCMDC-139469],92.39%,
C=C[C@]1(C)C[C@@H](OC(=O)CNC[C@@H](O)CN2C[C@H](c3ccnc4ccc(OC)nc34)OC2=O)[C@]2(C)[C@H](C)CC[C@]3(CCC(=O)[C@H]32)[C@@H](C)[C@@H]1O [TCMDC-135366],-2.122%,
N=C(N)c1ccc(Nc2nccc(Nc3nc(-c4ccccc4)cs3)n2)cc1 [TCMDC-136090],-20.73%,
COc1cccc(CCNC(C)Cc2ccc(OCCCCOc3ccccc3)cc2)c1 (stereo not shown) [TCMDC-140020],127.9%,
Cc1ccc(Nc2nc(N/N=C/c3ccccc3[N+](=O)[O-])nc(Nc3ccc([N+](=O)[O-])cc3)n2)cc1C [TCMDC-124207],32.01%,
Cc1ccc(CNC(=O)[C@H](Cc2ccccc2)Nc2ccnc(NCC3CCCCC3)n2)cc1 [TCMDC-134709],-30.11%,
COc1ccc2ncc(F)c(CCN3CC[C@H](NCc4cc(C#N)c5c(c4)OCCO5)[C@H](O)C3)c2c1 [TCMDC-136207],-10.98%,
O=C(Nc1ccccc1)Nc1cccc(-c2nn3c(OCCN4CCCC4)cccc3c2-c2ccncc2)c1 [TCMDC-135539],44.29%,
CC1CN(c2cc(=O)n(Cc3ccc(NC(=O)Nc4ccc(-c5ccccc5)cc4)cc3)cn2)CC(C)N1 (stereo not drawn) [TCMDC-133372],24.66%,
CN1CCC(N2CCN(Cc3ccc(-c4ccc(-c5nc6ccccc6[nH]5)s4)cc3)CC2)CC1 [TCMDC-133851],67.23%,
COc1ccc(N(C)Cc2cnc3nc(N)nc(N)c3n2)cc1 [TCMDC-137682],5.189%,
CC(C)(C)c1ccc(NC(=O)c2ccc(CN3CCCN(Cc4ccsc4)CC3)cc2)cc1 [TCMDC-136445],-5.74%,
NS(=O)(=O)Cc1cccc(-c2ccnc3ccc(-c4cccc(S(N)(=O)=O)c4)cc23)c1 [TCMDC-134159],58.63%,
CC1(C)N=C(N)N=C(N)C1c1ccc(Cl)c(Cl)c1 (stereo not shown) [TCMDC-137491],-1.127%,
